Rows were chosen to be rich in hits. Some 2.6% of all compounds tested hit in one or more screens of this group.
LGR2 antag = inhibitors of bursicon-induced Drosophila LGR2 receptor cAMP signaling | inhibition, % at 9.99 µM | HEK293 LGR2, CRE-luciferase, bursicon-stimulated, 4 h | AID 720647 | 380,000 tested, 0.35% active;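 active = drop in luminescence signal, shown as inhibition above about 50% in the replicate tests, limit read from the data, passing the limit was not always enough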;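 also: agonist challenge used bursicon conditioned medium at about half maximal strength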
TWEAK Fn14 block = inhibitors of TWEAK-Fn14 interaction signaling | TWEAK-stimulated Fn14 reporter cells, luciferase luminescence, 8 h | inhibition, % at 10 µM | 360,000 tested, 2% active | AID 1159606; in the data active = inhibition above about 50%
HSP90 inh = HSP90 refolding inhibition in rabbit reticulocyte lysate; inhibition, % at 5.6 µM; luciferase refolding luminescence, 3 h; 290,000 tested, 0.91% active;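 active = inhibition above the screen-wide mean plus 3 SD, computed separately per campaign, cut at about 16% in these data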;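 also: inhibitors lower the luminescence because luciferase stays unfolded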
aDG glyco act = alpha-DG glycosylation activation; 360,000 tested, 0.22% active; Pro5-aDG cells, alpha-DG glycosylation AlphaScreen (IIH6); 0% Pro5, 100% B10-LARGE cell signal; AID 624168; activation, % at 10 µM;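 active = activation of at least 8% versus controls, or a plate z-score of at least 8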;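 also: Pro5 are CHO cells carrying HIG-tagged alpha-DG that lacks glycosylation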
LMP1 NFkB inh = Epstein-Barr LMP1 NF-kappaB reporter inhibition. LMP1-induced NF-kappaB luciferase reporter cells, luminescence. inhibition, % at 12.5 µM. 350,000 tested, 0.69% active. AID 504558; in the data active = inhibition above about 41%
TROY signal inh = TROY signaling inhibition | Q293 LMP1-TROYcd NF-kB luciferase reporter, 4 h | inhibition, % at 10 µM | 360,000 tested, 0.98% active | AID 1347056;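 active = compounds whose plate-normalised and pattern-corrected inhibition of the luciferase reporter signal at the single screening dose is 50% or more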
HSP90 confirm = confirmation of HSP90 inhibitors; shares compounds with HSP90 inh; rabbit reticulocyte lysate, luciferase refolding luminescence, 3 h; inhibition, % at 5.9 µM; 2,300 tested, 64% active; AID 1846; in the data active = inhibition above about 18%
FLuc counter = counter-screen for HSP90 inhibitors: inhibitors of firefly luciferase; shares compounds with HSP90 inh; AID 1847; purified native firefly luciferase, luminescence; 2,300 tested, 48% active; inhibition, % at 5.9 µM;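 active = inhibition above the mean inhibition of all tested sample wells plus 3 SD, cut at about 10% in these data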
Target sequence (P08659 whole entry, looked up): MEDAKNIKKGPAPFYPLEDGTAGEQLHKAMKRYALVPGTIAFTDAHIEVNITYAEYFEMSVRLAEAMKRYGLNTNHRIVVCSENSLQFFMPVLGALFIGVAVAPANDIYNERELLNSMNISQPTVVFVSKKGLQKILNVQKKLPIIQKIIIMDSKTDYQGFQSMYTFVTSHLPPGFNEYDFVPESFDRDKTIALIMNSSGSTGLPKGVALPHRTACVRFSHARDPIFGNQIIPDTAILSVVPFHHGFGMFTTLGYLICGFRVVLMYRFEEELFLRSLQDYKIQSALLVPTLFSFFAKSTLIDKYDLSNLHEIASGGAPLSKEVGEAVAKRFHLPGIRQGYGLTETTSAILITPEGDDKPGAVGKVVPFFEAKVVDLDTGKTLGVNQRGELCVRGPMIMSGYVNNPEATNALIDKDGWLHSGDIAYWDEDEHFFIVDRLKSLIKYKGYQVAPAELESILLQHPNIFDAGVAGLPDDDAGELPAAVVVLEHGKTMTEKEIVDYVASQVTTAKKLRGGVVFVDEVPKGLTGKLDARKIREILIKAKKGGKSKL
Hits are given with their value; 0 = inactive; - = no result given.

SMILES | LGR2 antag | TWEAK Fn14 block | HSP90 inh | aDG glyco act | LMP1 NFkB inh | TROY signal inh | HSP90 confirm | FLuc counter
COc1ccc(NC(=O)Nc2ccc3c(c2)C(=O)N([C@@H](C)CO)C[C@@H](C)[C@H](CN(C)Cc2ccc(-c4ccccc4)cc2)O3)cc1 | 0 | - | - | - | - | - | - | -
C[C@@H]1CN([C@@H](C)CO)S(=O)(=O)c2ccc(/C=C/c3ccccc3)cc2O[C@@H]1CN(C)C(=O)c1ccccc1 | 0 | - | - | - | - | - | - | -
Cc1ccccc1-c1ccc(=O)n(CC(=O)Nc2ccc(N3CCOCC3)cc2)n1 | 0 | 0 | 43 | 0 | 0 | 0 | 0 | 0
CC(C)C(=O)N(Cc1cc(=O)[nH]c2ccccc12)c1ccccc1 | - | 0 | 81 | 0 | 0 | 0 | 0 | 0
Cc1cc(C)cc(NC(=S)Nc2cccc3ccccc23)c1 | 0 | 0 | 0 | 0 | 0 | 0 | - | -
COc1ccc(CNC(=O)C(c2ccc(C)cc2)N(Cc2cccs2)C(=O)c2ccc3c(c2)OCCO3)cc1 (configuration not stated) | - | 0 | 0 | 0 | 0 | 0 | - | -
O=C(O)CCc1ccc(-c2ccccc2)n1NC(=O)c1ccco1 | 0 | 0 | 0 | 0 | 0 | 0 | - | -
CC(=O)NN1C(=O)c2ccc3c4c(ccc(c24)C1=O)C(=O)N(NC(C)=O)C3=O | 0 | 0 | 45 | 0 | 0 | 0 | 30 | 0
COc1ccc(CC(=O)Oc2cc(C)ccc2C)cc1 | 0 | 0 | 17 | 0 | 0 | 0 | 0 | 0
CCCC(=O)Nc1ccc2c(c1)C(=O)N(C)C[C@@H](OC)[C@@H](C)CN(C)[C@@H](C)CO2 | 0 | - | - | - | - | - | - | -
Cc1ccc2nc(-c3cccc(N)c3)oc2c1 | 0 | 78 | 23 | 0 | 0 | 0 | 67 | 64
O=C(NS(=O)(=O)c1ccccc1)c1cccc(Br)c1 | 0 | 0 | 0 | 0 | 0 | 0 | - | -
Cc1onc(-c2cccc(Cl)c2Cl)c1C(=O)O/N=C(\N)c1ccc([N+](=O)[O-])o1 | 0 | 0 | 33 | 0 | 0 | 0 | 0 | 0
CS(=O)(=O)c1ccc(Cl)c(NC(=O)COC(=O)CNC(=O)c2ccccc2)c1 | 0 | 0 | 0 | 0 | 0 | 0 | - | -
COc1ccc2c(c1)sc1nc(-c3ccccc3)cn12 | - | 103 | 63 | 14 | 80 | 84 | 90 | 86
CCOC(=O)CS(=O)(=O)c1nc(-c2ccc(F)cc2)cc(C(F)(F)F)n1 | - | 57.5 | 53.1 | 0 | 69.0 | 51.3 | 0 | 0
Nc1ccc2nc(-c3ccc(N)c(Cl)c3)[nH]c2c1 | - | 0 | 0 | 0 | 0 | 0 | - | -
O=C1/C(=C\c2cc(Br)cc(Br)c2O)SC(=S)N1Cc1ccccc1 | - | 0 | 0 | 0 | 0 | 0 | - | -
COc1ccc2c(c1)Cc1sc(NC(=O)c3ccccc3)nc1-2 | - | 0 | 18 | 0 | 0 | 0 | 0 | 0
CO[C@@H]1CN(C)C(=O)c2ccc(NS(C)(=O)=O)cc2OC[C@H](C)N(C)C[C@@H]1C | 0 | - | - | - | - | - | - | -
COc1ccc(Cl)cc1C(=O)OCC(=O)Nc1cccnc1Cl | 0 | 0 | - | 0 | 0 | 0 | - | -
C[C@@H]1CCCCO[C@H](CN(C)S(=O)(=O)c2cccs2)[C@H](C)CN([C@H](C)CO)C(=O)c2cc(NS(=O)(=O)c3ccccc3)ccc2O1 | 0 | - | - | - | - | - | - | -
CNc1nc(-c2ccc3c(c2)CCN3C(=O)c2ccc(F)cc2)cs1 | 0 | 0 | 19.1 | 0 | 0 | 0 | 0 | 0
CO[C@H]1CN(C)C(=O)c2ccc(NC(=O)NC(C)C)cc2OC[C@@H](C)N(C(=O)CC2CC2)C[C@H]1C | 0 | - | - | - | - | - | - | -
C[C@H](CO)N1C[C@H](C)[C@@H](CN(C)C(=O)Nc2cccc3ccccc23)Oc2ccc(NC(=O)C3CCCCC3)cc2CC1=O | 0 | - | - | - | - | - | - | -
SMILES | LGR2 antag | TWEAK Fn14 block | HSP90 inh | aDG glyco act | LMP1 NFkB inh | TROY signal inh | HSP90 confirm | FLuc counter
COC(=O)[C@H]1[C@H](CO)[C@H]2Cn3c(ccc(-c4ccccc4)c3=O)[C@H]2N1S(C)(=O)=O | 0 | - | - | - | - | - | - | -
COc1cc(C=O)ccc1OCCCOc1ccccc1C(=O)O | - | 102 | 74 | 0 | 0 | 84 | 76 | 34
Cc1cnc(NC(=O)c2ccc(OCC3CCCO3)cc2)s1 (configuration not stated) | 87 | 85 | 47 | 0 | 47 | 0 | 60 | 51
COc1ccccc1NC(=O)N[C@H]1CC[C@H](CC(=O)N[C@@H](C)c2ccccc2)O[C@@H]1CO | 0 | - | - | - | - | - | - | -
CCc1ccc2oc(-c3cccc(N)c3)nc2c1 | - | 75 | 18 | 0 | 0 | 0 | 60 | 58
O=C(N/N=C/c1c[nH]c2ccccc12)c1cc(-c2ccccc2)n[nH]1 | - | 0 | 0 | 0 | 0 | 0 | - | -
Cc1noc(C)c1S(=O)(=O)Nc1ccc2c(c1)C(=O)N([C@@H](C)CO)C[C@@H](C)[C@@H](CN(C)C(=O)Nc1ccc3c(c1)OCO3)O2 | 0 | - | - | - | - | - | - | -
CN1C(=O)[C@H]2[C@@H](/C=C/c3ccccc3)N3C(=O)CN(Cc4ccccc4)C(=O)[C@@]3(C)[C@H]2C1=O | - | 0 | 0 | 0 | 0 | 0 | - | -
CN1CCN(C(=O)C[C@H]2CC[C@@H]3[C@@H](COc4ccc(NC(=O)c5cccs5)cc4C(=O)N3C)O2)CC1 | 0 | - | - | - | - | - | - | -
CC1(C)C2CCC(C2)C1(C)NC(=O)CN1CCCC1 (configuration not stated) | 0 | 0 | 0 | 0 | 0 | 0 | - | -
O=C(NCC(c1cccs1)N1CCOCC1)c1cccc([N+](=O)[O-])c1 (configuration not stated) | 0 | 0 | 67 | 0 | 0 | 0 | 0 | 0
COc1ccc(-c2nc3c(n2O)CCc2c-3no[n+]2[O-])cc1 | 0 | 0 | 36.6 | 0 | 0 | 0 | 0 | 0
O=C(C[C@H]1C[C@H]2c3cc(NC(=O)NC4CCCC4)ccc3O[C@H]2[C@H](CO)O1)NCc1ccc2c(c1)OCO2 | 0 | - | - | - | - | - | - | -
